Most compounds without a hit are left out; they make up all but 1% or so of the library.
V-ATPase pH – regulators of yeast V-ATPase proton transport. actives 0.37% (n = 350,000). response, % at 10 µM. S. cerevisiae, pHLuorin cytosolic pH fluorescence. AID 504577; in the data active = response mostly above about 7.3%, no sharp cut-off; inactive = mostly below about 5.4%; also: actives read high
CTSL1 counter – counter-screen for PFM18AAP inhibitors: inhibitors of F. hepatica cathepsin L1. actives 0.49% (n = 300,000). inhibition, % at 5.96 µM. AID 1906. recombinant F. hepatica cathepsin L1, Z-Leu-Arg-MCA fluorescence;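 active = inhibition above the mean of all tested compounds plus 3 SD, set per screening campaign, cut at about 17% in these data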
hiPSC survival – increases survival of single human iPS cells. hiPSC single-cell survival, ATPlite luminescence; 100% = ROCK inhibitor wells, 0% = DMSO. survival enhancement, % at 20 µM. actives 0.044% (n = 360,000); in the data active = survival enhancement above about 18%;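 also: cells exposed to compounds for 16 hours before the ATP read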
Yeast superoxide – lowers age-related superoxide in aged yeast cells. superoxide response (% of plate mean), % at 10 µM. S. cerevisiae aged cells, superoxide DHE fluorescence; stronger effect = lower value. actives 0.18% (n = 330,000);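 active = superoxide response under a set limit, about three screen SD below normal, cut at about 65% in these data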;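 also: yeast aged for seven days with compound at 30 °C before DHE staining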
Of the large screens only hits and unclear results are named; the others gave an inactive call.

N#C/C(=N/Nc1ccc(OC(F)(F)F)cc1)C(N)=S	none
CCOc1ccc(-n2ccc(=O)c(C(=O)Nc3ccc(S(=O)(=O)Nc4ncccn4)cc3)n2)cc1	none
O=c1c2ccccc2oc2ccc(-c3ccc4cc[nH]c4c3)cc12	none (no result: CTSL1 counter)
CCNCCNc1ccc(Cl)cc1[N+](=O)[O-]	CTSL1 counter 36
O=C(CCSc1ccc(Cl)cc1)c1ccco1	CTSL1 counter 20
O=C(NCc1ccccc1Cl)[C@H]1CCCN1C(=O)[C@H]1CCCN1C(=O)c1cccs1	none (no result: V-ATPase pH, CTSL1 counter, Yeast superoxide)
Oc1ccc(-c2csc(Nc3ncccn3)n2)cc1O	none (no result: CTSL1 counter, Yeast superoxide)
Cc1nc(N2CCN(c3ccccn3)CC2)c2c(C)c(C(=O)N3CCN(c4ccccc4F)CC3)sc2n1	none
O=C(COC(=O)c1ccccc1C(=O)c1ccc(Cl)c([N+](=O)[O-])c1)NC1CC1	hiPSC survival 36
C[C@]12CC[C@@H]3c4ccc(O)cc4CC[C@H]3[C@@H]1CCC2=O	V-ATPase pH 93
O=C(NCc1ccco1)c1ccc2c(c1)N(Cc1ccc(Cl)cc1)CCS2	V-ATPase pH 14
Cn1c(N)c(C(=O)COC(=O)CC(NC(N)=O)c2ccc(Cl)cc2)c(=O)n(C)c1=O (stereo not given)	none (no result: CTSL1 counter, Yeast superoxide)
COCCN(C(=O)CCC(=O)Nc1cc(C)on1)C(C(=O)NC1CCCC1)c1ccccc1C (stereo not given)	none
C=CCn1c(SCC(C)=O)nc2scc(-c3ccco3)c2c1=O	CTSL1 counter 23
O=C(COC(=O)CNC(=O)C1CCCCC1)Nc1ccc2c(c1)OCCO2	CTSL1 counter 34
CCc1ccc(S(=O)(=O)/N=C2/C=C(Sc3ncn[nH]3)C(=O)c3ccccc32)cc1	CTSL1 counter 100
CCCCC1(C)OC(=O)C(=Cc2ccc(-c3ccc(Cl)c(C(=O)O)c3)o2)C(=O)O1 (stereo not given)	Yeast superoxide 63
O=C1C=CC(=O)N1c1ccc(-c2nc3ccccc3o2)cc1	V-ATPase pH 20 (no result: CTSL1 counter, Yeast superoxide)
COc1ccc(C(=O)Nc2ccccc2C(=O)N(Cc2ccco2)C(C(N)=O)C(C)C)cc1 (stereo not given)	CTSL1 counter 38
Cn1c2ccccc2c2cc(C(=O)NNC(=O)CCl)sc21	CTSL1 counter 94
O=C(COC(=O)c1ccc(O)cc1)Nc1cccc(S(=O)(=O)NC2=NCCC2)c1	none (no result: CTSL1 counter)
CCCOC(=O)/C(=C\C=C\c1ccco1)NC(=O)c1ccccc1	CTSL1 counter 26
CCN(CCn1cccn1)C(=O)CC1C(=O)NCCN1CCc1ccccc1 (stereo not given)	none
Oc1c(Br)cc2oc3c(c2c1CNCc1ccccc1)CCCC3	none
Cc1ccc(C)c(OCCCC(=O)O)c1	CTSL1 counter 17
Cc1ccc(-c2nc3c(c(=O)[nH]c(=O)n3CC(C)C)n2CC(C)C)cc1[N+](=O)[O-]	none
CC(OC(=O)c1ccc([N+](=O)[O-])s1)C(=O)Nc1ncc(Cl)cc1Cl (stereo not given)	CTSL1 counter 27.1
Cc1ccccc1NC(=O)COc1coc(CN2CCCc3ccccc32)cc1=O	none
COC(=O)C1=C(C)OC(N)=C(C#N)C1c1cccnc1 (stereo not given)	none
CCCNS(=O)(=O)c1ccc(OCC(=O)N(C)Cc2ccccc2)cc1	Yeast superoxide 60
Cc1cc(C)c(C)c(S(=O)(=O)NC(C(=O)O)C(C)C)c1C (stereo not given)	none
COC(=O)N/N=C\c1cc2c(cc1Br)OCO2	none
O=C(CNC(=O)C1CCCCC1)OCn1nnc2ccccc2c1=O	CTSL1 counter 56
Cn1nc(-c2ccc(Cl)cc2)nc2c(=O)n(C)c(=O)nc1-2	CTSL1 counter 113 (no result: V-ATPase pH, hiPSC survival)
COc1ncnc(-c2ccccc2)c1-c1ccccc1	none
CCNc1nc(NCC)n2c(SCC(=O)Nc3ccc(OC(F)F)cc3)nnc2n1	none (no result: CTSL1 counter, Yeast superoxide)
O=C1C=CC(=O)N1CCNc1ncc(C(F)(F)F)cc1Cl	V-ATPase pH 13 (no result: CTSL1 counter, Yeast superoxide)
CCOc1cc(N2CCOCC2)c(OCC)cc1NC(=O)COC(=O)[C@@H]1CCCN1S(=O)(=O)c1ccccc1F	CTSL1 counter 80
COc1cccc(C(C[N+](=O)[O-])c2c(C)[nH]n(-c3ccccc3)c2=O)c1 (stereo not given)	CTSL1 counter 101
CCN(CC)S(=O)(=O)c1cc(OCC(N)=O)c(C)cc1Cl	V-ATPase pH 14.5
CC(CC(=O)N1CCN(c2ccccc2F)CC1)c1ccccc1 (stereo not given)	none
CS(=O)(=O)Nc1ccc2c(c1)nc1n2CCOC1	V-ATPase pH 20
Cc1ccc(NS(=O)(=O)c2ccc3c(c2)CC(=O)N3)c(C)c1	hiPSC survival 30.7
CC(C)c1ccc(O)c(NC(=O)c2ncn[nH]2)c1	CTSL1 counter 17
O=C(COc1ccc(Cl)cc1)N1CCN(S(=O)(=O)c2cc(F)ccc2F)CC1	none (no result: CTSL1 counter, Yeast superoxide)
C#C[C@]1(O)CC[C@H]2[C@@H]3CCC4=CC(=O)CC[C@@H]4[C@H]3CC[C@@]21C	V-ATPase pH 25
COc1cccc(-c2noc(C(C)n3nc(C)c([N+](=O)[O-])c3C)n2)c1 (stereo not given)	CTSL1 counter 18
CC(C)c1cc(C(C)C)c(S(=O)(=O)NC(c2ccccn2)C23CC2C3)c(C(C)C)c1 (stereo not given)	none (no result: V-ATPase pH, CTSL1 counter, Yeast superoxide)
COC(=O)C1CCCN1S(=O)(=O)c1ccc([N+](=O)[O-])cc1 (stereo not given)	CTSL1 counter 53
CCOc1ccccc1NC(=O)c1ccc(Cl)c(NC(=O)CC(c2ccccc2)c2ccccc2)c1	none
COC(=O)C1CCN(C(=O)Nc2ccccc2)CC1	none
Cc1ccc(/C=C/C(=O)NCc2cccs2)o1	CTSL1 counter 37.5
O=C(O)CCCCCCCCCCCNC(=O)NC12CC3CC(CC(C3)C1)C2	none (no result: CTSL1 counter)
CCOC(=O)C1C(=O)NC(c2ccccc2)=NC1c1ccc(Cl)cc1 (stereo not given)	none
CCC(C)[C@H](NC(=O)[C@@H]1CSC2c3ccccc3C(=O)N21)C(=O)NCc1ccco1 (stereo not given in full)	CTSL1 counter 81
CCOC(=O)C1(C)CCCN(C(=O)c2ccc(-c3ccccc3)cc2)C1 (stereo not given)	none (no result: V-ATPase pH, CTSL1 counter, Yeast superoxide)
CC(C)(C)[C@@H]1CCC(=O)N(CC[C@H](Sc2ccc(Br)cc2)c2ccccc2)CC1	none (no result: CTSL1 counter)
O=C(c1ccccc1)c1coc(-c2ccccc2)c1	none (no result: CTSL1 counter, Yeast superoxide)
Cc1nc(SCC(=O)N2CCCCCC2)c2c(=O)n(C)c(=O)n(CC(C)C)c2n1	none (no result: CTSL1 counter, Yeast superoxide)
CCOc1ccccc1NC(=O)c1cccc(NC(=O)CC(c2ccccc2)c2ccccc2)c1	CTSL1 counter 18
CCCNC(=O)CC1C(=O)N(Cc2ccccc2)C(C)c2nc3ccccc3n21 (stereo not given)	none
O=C1c2cccc(O)c2C(=O)c2c(O)cccc21	none (no result: V-ATPase pH, hiPSC survival)
Cc1cc(=O)[nH]c(N2CCN(C(c3ccccc3)c3ccccc3)CC2)n1	V-ATPase pH 19
CCc1ccc(S(=O)(=O)/N=C2\C=C(Nc3ccc(O)cc3)C(=O)c3ccccc32)cc1	CTSL1 counter 63
NS(=O)(=O)c1ccc(N2CCOCC2)c(C(=O)NCc2ccc3c(c2)OCO3)c1	none (no result: CTSL1 counter, Yeast superoxide)
O=C1COc2ccc(NC(=O)c3ccccc3C(=O)O)cc2N1	none
Cc1ccc(-c2csc(NC(=O)N3CCOCC3)n2)cc1	none
COc1ccc(-n2c(=S)[nH]c3cc(C(=O)NCc4ccccc4OC)ccc3c2=O)c(OC)c1	none
CN(C)S(=O)(=O)c1ccc(N2CCOCC2)c(C(=O)NCc2ccc3c(c2)OCO3)c1	Yeast superoxide 62 (no result: CTSL1 counter)
